aSyn UTR act: Activators working through SNCA 5'UTR binding (MLPCN). alpha-synuclein 5'UTR reporter, activators screen. activity score, % (tested at 7.5 µM), hits read low. 300,000 compounds, 7.1% hits. AID 1814; in the data active = activity score below about -60%
* marks the source's active call; other numbers are inactive results. A selection follows.

SMILES | aSyn UTR act
Cc1cc(N2CCOCC2)n2ncc(-c3ccccc3Cl)c2n1 | -160.4*
CCC(=O)Nc1ccc(NC(=O)c2ccco2)cc1 | -136.0*
C/C(=N\NC(=O)c1ccc(Cn2cc(Br)cn2)o1)c1ccc(NC(=O)c2ccoc2C)cc1 | -76.7*
C/C(=C\C(=O)c1cccnc1)Nc1ccc(O)cc1 | -77.4*
Cc1cccc(C(=O)NCC(=O)OCC(=O)c2cc(C)n(CC3CCCO3)c2C)c1 (stereo not drawn) | -101.8*
C(=C\c1ccco1)/c1nc2ccccc2[nH]1 | -140.6*
COc1ccc(-c2csc(Nc3cccc(C)n3)n2)cc1C | -216.3*
Cc1nc2sc(C(=O)Nc3ccccc3)c(N)c2c(C)c1[N+](=O)[O-] | -78.5*
O=c1/c(=C\c2cccnc2)sc2nc3ccccc3n12 | -107.3*
CC1=C(C)CC(C(=O)NCC(=O)c2ccccc2)C(C(=O)O)C1 (stereo not drawn) | -169.1*
N/C(=N\OC(=O)Cc1ccc(Cl)cc1)c1ccccn1 | -153.7*
N#C/C(=C\c1ccco1)c1nc2ccccc2s1 | -308.6*
S=C1c2ccccc2CN1c1ccccc1 | -64.4*
O=C(/C=C/c1ccccc1Cl)Nn1cnc2ccccc2c1=O | -136.8*
C=CCNc1nc(-c2ccc([N+](=O)[O-])cc2)cs1 | -182.2*
O=C1NCCN/C1=C\C(=O)c1ccc(Cl)cc1 | -108.7*
Cc1cc(C(=O)COC(=O)c2ccc([N+](=O)[O-])o2)c(C)n1CC1CCCO1 (stereo not drawn) | -127.9*
Fc1ccccc1COc1ccc(C(=S)N2CCCC2)cc1 | -95.7*
O=C(c1cccs1)N(CCN1CCCCC1)CC1CCCN(C2CCCC2)C1 (stereo not drawn) | -113.3*
c1ccc(CSc2ccc(-c3cccnc3)nn2)cc1 | -116.7*
COc1ccccc1N=Cc1c(C)c(C#N)c2[nH]c3ccccc3n2c1=O | -89.8*
Cc1ccc(-c2cnc(N)n2C)cc1C | -71.2*
O=c1nc(/C=C/c2ccc(-c3ccc(F)cc3)o2)cc(C(F)(F)F)[nH]1 | -62.5*
NNc1nc(-c2ccccc2)cs1 | -91.7*
COc1cccc(CNC(=O)CN2C(=O)CSc3ccc(S(=O)(=O)N4CCCCC4)cc32)c1 | -159.9*
SMILES | aSyn UTR act
CCCCn1nnc(NC(=S)NC(=O)c2cccs2)n1 | -114.1*
O=C(NNc1nc(-c2ccc(Br)cc2)cs1)c1ccco1 | -105.1*
Cn1ccnc1CN1CCCCC1C(=O)Nc1ccc(Oc2cccnc2)cc1 (stereo not drawn) | -76.9*
O=C(c1ccccc1)[C@H]1[C@H](c2ccccc2)[C@@]2(N=C(c3ccccc3)OC2=O)C2c3ccccc3C=NN21 (stereo partly drawn) | -110.4*
CC1=NN(c2ccccc2)C(=O)C1C(=O)C(=O)Nc1ccc(F)cc1 (stereo not drawn) | -167.6*
Cc1cc(NC(=S)Nc2ccc(C)c(Cl)c2)n[nH]1 | -110.2*
COC(=O)Cc1ccc(NC(=O)c2ccc(C(C)(C)C)cc2)cc1 | 124.4
NCCNC(=O)c1c(NC(=O)c2ccccc2)sc2c1CCCC2 | -124.6*
Cn1c(=N)n(CC(=O)c2ccc(F)cc2)c2ccccc21 | 75.7
O=C(Nc1cccc2nsnc12)c1ccc(-c2ccc(Br)cc2)o1 | -157.2*
O=[N+]([O-])c1ccc(S(=O)(=O)Nc2cccc(-c3ccc(N4CCOCC4)nn3)c2)cc1 | -83.5*
Cc1ccc(OC(=O)c2oc3ccc(F)cc3c2C)c(C)c1 | -112.0*
Cc1cc2nc(C3CCN(Cc4nnnn4Cc4cccs4)CC3)[nH]c2cc1C | 63.0
O=C(Nc1nc2ccccc2[nH]1)c1cccc([N+](=O)[O-])c1 | -250.4*
CN(C)c1ccc(/C=C/C(=O)c2cc(Cl)ccc2O)cc1 | -95.8*
CN1CCN(C(=O)/C=C/c2ccc([N+](=O)[O-])o2)CC1 | -82.6*
O=C(Nc1ccc(Cl)cc1)c1cccs1 | -146.4*
CNc1cnn(-c2ccc(C)cc2)c(=O)c1Cl | -86.2*
CC(=O)Nc1ccc(C(=O)Nc2cc(C)on2)cc1 | -85.4*
CCN=C1S/C(=C\c2ccc(O)c(OCC)c2)C(=O)N1CC | 68.2
CCc1ccc2c(c1)[C@]1(C(=O)N2)[C@@H]2C(=O)N(Cc3ccccc3)C(=O)[C@@H]2[C@@H]2CCCN21 | -77.8*
Nc1nc(-c2ccccc2)nc2sc3c(c12)CCCC3 | -138.7*
CCOc1ccc2c(=O)c(Oc3ccccc3OCC)coc2c1 | -100.2*
CC(=O)c1sc(-c2ccc(F)cc2F)nc1C | -74.8*
O=C(CN1C(=O)c2ccccc2S1(=O)=O)c1ccc(F)cc1 | 91.6
SMILES | aSyn UTR act
Cc1cc(C)nc(NC(=S)Nc2ccc(F)cc2F)c1 | -62.5*
COc1cccc(N2CCN(C(=O)c3ccc(CS(=O)c4ccccc4Cl)o3)CC2)c1 (stereo not drawn) | 110.4
Cc1nc(C)c(-c2ccc(SCc3ccccc3C)nn2)s1 | -97.5*
c1ccc2c(c1)NC1(CCCC1)n1c-2nc2ccccc21 | -141.5*
O=C(Nc1ccc2oc(=O)ccc2c1)c1ccc(-c2cccc([N+](=O)[O-])c2)o1 | 91.5
Cc1ccc(C(=O)Nc2ccc3ccccc3c2)cc1 | 66.0
c1ccc(-c2noc(COc3ccc4c(c3)OCO4)n2)cc1 | -192.4*
Cc1ccccc1OCC(=O)Nc1nc2ccccc2[nH]1 | -111.2*
Clc1ccc(Cl)c2sc(N3CCOCC3)nc12 | -66.1*
Cc1c(Br)c(C(=O)N2CCc3ccccc32)nn1C | -126.8*
Cc1nn(-c2ccccc2)c(Cl)c1/C=N/NC(=O)c1[nH]ncc1Br | -66.8*
CC(=O)Nc1ccc(SCC(=O)c2cc(C)n(Cc3cccs3)c2C)cc1 | 68.4
CC(C)(C)NC(=O)C(=O)N/N=C/c1cccs1 | -120.3*
CCN1C(=O)/C(=C/N2CCc3ccccc3C2)SC1=S | -107.8*
Cc1ccc2nc(N3C(=O)C(O)=C(C(=O)c4ccco4)C3c3ccc(C)o3)sc2c1 (stereo not drawn) | -81.5*
COc1cc(NC(=O)CC(C)C)ccc1NC(=O)c1ccco1 | -119.1*
CCOC(=O)c1sc(-c2ccc(Br)cc2)cc1N | -185.4*
O=C(C#Cc1ccccc1)NCc1ccccc1F | -69.6*
Oc1ccc(COCc2ccccc2)c2cccnc12 | 51.0
C/C(=N\NC(=O)C1COc2ccccc2O1)c1ccccn1 (stereo not drawn) | 98.2
Cc1ccc(NC(=O)/C(CN(C)C)=N\O)cc1 | -88.5*
O=C(O)c1ccc2noc(-c3ccccc3)c2c1 | -119.1*
c1ccc(-c2nnnc3ccccc23)cc1 | -165.1*
COc1ccc2cc3c(N)c(C(=O)NCc4ccco4)sc3nc2c1 | -191.7*
O=C(Nc1ccn(Cc2ccccc2F)n1)c1ccc(COc2cccc(Br)c2)cc1 | -149.6*
SMILES | aSyn UTR act
NS(=O)(=O)c1ccc(N/C=C/C(=O)c2ccc(Br)cc2)cc1 | -108.1*
Cc1ccccc1OCc1nc(-c2ccc(NC(=O)c3cccs3)cc2)no1 | -276.5*
Cc1ccc(-c2ccc(SCC(=O)N3CCN(c4ccccc4)CC3)nn2)cc1 | -90.6*
COC(=O)/C=C1\C(=O)N(c2nc3ccc(OC)cc3s2)C(=S)N1c1ccc(F)cc1 | -69.1*
N=c1oc2ccccc2cc1C(=O)Nc1ccc(F)cc1 | -153.7*
c1coc(C2Nc3ccccc3-c3nc4ccccc4n32)c1 (stereo not drawn) | -92.5*
CCOc1ccc(/C=C/C(=O)Nc2cccc(C(C)=O)c2)cc1 | -150.7*
CC1CCN(c2ccc(NC(=O)c3cccnc3Cl)cc2)CC1 | -69.1*
CC(C)(C)Cc1nnc(NC(=O)c2ccc([N+](=O)[O-])cc2)s1 | -77.3*
c1ccc(-c2csc(-c3ccc(-c4csnn4)cc3)n2)cc1 | -191.7*
COc1ccccc1C(=O)Nc1nnc(SCC(=O)NCc2ccco2)s1 | -67.4*
CCOC(=O)C1CCCN(C(=O)c2ccc3oc(CCc4ccccc4)nc3c2)C1 (stereo not drawn) | -72.2*
